{"source": "the supplement of paper PMC10681739"}
{"molecular_target": "RUNX1 (UniProt Q01196)", "sequence (Q01196 whole entry)": "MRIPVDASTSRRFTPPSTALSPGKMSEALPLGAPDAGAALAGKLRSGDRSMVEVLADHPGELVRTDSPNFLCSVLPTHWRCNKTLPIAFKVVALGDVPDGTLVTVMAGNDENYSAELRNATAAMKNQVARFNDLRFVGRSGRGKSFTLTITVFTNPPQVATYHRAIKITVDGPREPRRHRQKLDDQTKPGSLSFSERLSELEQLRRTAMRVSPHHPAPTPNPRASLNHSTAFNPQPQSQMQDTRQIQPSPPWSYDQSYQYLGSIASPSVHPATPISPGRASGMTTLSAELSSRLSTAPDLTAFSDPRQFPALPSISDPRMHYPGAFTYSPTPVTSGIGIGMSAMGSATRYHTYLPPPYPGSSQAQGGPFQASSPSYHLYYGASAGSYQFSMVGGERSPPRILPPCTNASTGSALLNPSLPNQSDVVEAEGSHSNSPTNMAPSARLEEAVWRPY", "assay": "RUNX1 binding intensity (PBM fluorescence) in presence of ETS1, normalised to RUNX1-only experiment (arbitrary fluorescence units); higher = stronger binding", "settings": "RUNX1 concentration 2 nM; ETS1 concentration 25 nM", "method": "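Cooperative gcPBM on 36-bp genomic probes with neighbouring ETS1 and RUNX1 sites. Recombinant human RUNX1 (2 nM) was incubated alone or with ETS1 (25 nM) and detected with anti-RUNX1 antibody plus Alexa488 secondary. Values are medians over 4 replicate spots; the RUNX1+ETS1 data were normalised to the RUNX1-only data. The probes sit in constant array flanks that are not printed.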"}
{"sequence": "CAACTGACCGGACAGAACACAGCCACAAAACACGAG", "RUNX1 binding intensity": 824}
{"sequence": "TTGCACACGTGGGCGGGAAGTGGTTAAGCGGCCTCA", "RUNX1 binding intensity": 1210}
{"sequence": "GCCACATATTTCCTGTGACAACCCTGTGGTGTGGCT", "RUNX1 binding intensity": 1640}
{"sequence": "CTCCTGTTCCGGCTCAAAGGGAAACCGCTGCTTTTC", "RUNX1 binding intensity": 1460}
{"sequence": "GCCCACCCGCTTCCGGTTGTGGGCCCCGCCCGCCGA", "RUNX1 binding intensity": 7040}
{"sequence": "AAGGCGGAGGAAGGGAAAATTGTGGTTGGGCAGAGG", "RUNX1 binding intensity": 887}
{"sequence": "TGCATGCAACAGGAAGTGGGGTGTGGTTTGTTCTGG", "RUNX1 binding intensity": 1890}
{"sequence": "CGAAGCCGGAAATGCTGAGTGTGCGGGGCCGAACGT", "RUNX1 binding intensity": 1220}
{"sequence": "CTCGCGATTCCTCTTCCGCTGCGGTCTCCTTAACAC", "RUNX1 binding intensity": 2170}
{"sequence": "GTTCTTCCACGTCCGCGTTACCCACAACGGCAGTGG", "RUNX1 binding intensity": 1090}
{"sequence": "CCCGGAGGACGTCCGGCCTCTGTGAGCCGCAACCTT", "RUNX1 binding intensity": 1370}
{"sequence": "CGGGCGAGCGCAGGATGCGGTTGTCGAACGCGCGGC", "RUNX1 binding intensity": 1100}
{"sequence": "TTCTGCTACATCCTGCCCACTCCCTGTGGCTTCCAC", "RUNX1 binding intensity": 3270}
{"sequence": "CTTTTCCATGCAGGAAGTGGTTTTTAGAGTGTAGAG", "RUNX1 binding intensity": 2920}
{"sequence": "TGTGTAACTTCCTGGCTTTGGTGGTTTCCCCCTCCT", "RUNX1 binding intensity": 2180}
{"sequence": "CCTGTTTCCTGCCATCTGCCCTTCCTTTGTGGTCAA", "RUNX1 binding intensity": 6290}
{"sequence": "GACCGAGAGGAAGCAGCAAGGATCCTGCGGTTCCAG", "RUNX1 binding intensity": 875}
{"sequence": "GGAGGGGCTGGCCGGAAGTGAACCGCAGAGCACGCT", "RUNX1 binding intensity": 2980}
{"sequence": "AGGTACCAGGCCCGGAAACCACGGAAAGGGGAACTT", "RUNX1 binding intensity": 1100}
{"sequence": "ACCAGAAGCACTGCAGGATGTGGTATCAAGACGCCT", "RUNX1 binding intensity": 1160}
{"sequence": "GTGGCCTCTTCAACAGGAAACCACAATATTTTTGTT", "RUNX1 binding intensity": 2710}
{"sequence": "CCTCGGTTCGGAAACGGCGAAAGCAAACCGCAAGGA", "RUNX1 binding intensity": 3120}
{"sequence": "CGAAAGTGACCGGAAGTAACCGCCGGGCCAAGATGG", "RUNX1 binding intensity": 1530}
{"sequence": "TGCTTTTCAGGTGCAGGAAGTGGTTTGCCTTTGCCC", "RUNX1 binding intensity": 1200}
{"sequence": "AGAAGCTGCAGTCCCGGAAGCGGTTTTAGGGGGCCG", "RUNX1 binding intensity": 1310}
{"sequence": "CTCTGCTTCCTGTCTTTGAATGCCTCTGTGGTTTTC", "RUNX1 binding intensity": 4320}
{"sequence": "GATGAAAGAGGAAGTTCTCAAACCACCTTGCCAGTG", "RUNX1 binding intensity": 1110}
{"sequence": "GGGAGGTCACATCCTGCCCGCGGTCTCAGAAAAGCT", "RUNX1 binding intensity": 2080}
{"sequence": "GGCTTCCGCCTGCCGAGCGGCCCCGGACCGCAGGCC", "RUNX1 binding intensity": 1980}
{"sequence": "GCTGATAAAACAGGATGTGGTAAAGAAGCCGGCCAA", "RUNX1 binding intensity": 8590}
{"sequence": "TTTTGCCCAACAGGATGTGGTTTCTAAAGCAGACGG", "RUNX1 binding intensity": 18500}
{"sequence": "AACCTGCAGACTTCCTGCCATGTGACCACAGGGTCT", "RUNX1 binding intensity": 2160}
{"sequence": "ACCTCAGGTACCGGAAGACCACAATTCCCAGGAGTC", "RUNX1 binding intensity": 1740}
{"sequence": "GGCTGTGCTTCAGGATGTGGTAATGCTTGGGAGGCG", "RUNX1 binding intensity": 1360}
{"sequence": "CTGAAGAGGAAATGTATTCCTCATGTTGTGGTTGGC", "RUNX1 binding intensity": 878}
{"sequence": "TACTAGTTTGGGGCATCCTGTGGTATAGGGGAAGCA", "RUNX1 binding intensity": 1080}
{"sequence": "AAACTACACCTCAGAGGATGTGGTTCCTTCTCTCAT", "RUNX1 binding intensity": 946}
{"sequence": "AGCGTTTCCTGCCTGTCTGGGGCTGACAAACCACAA", "RUNX1 binding intensity": 2120}
{"sequence": "AAAGAGGAAATCACGTACCCGAAAACCACATGCACA", "RUNX1 binding intensity": 928}
{"sequence": "CAAGCACATTACGGAAGAGGCTGACCGCAAATACGA", "RUNX1 binding intensity": 6950}
